The values that follow come from PubChem BioAssay (NCATS).

Records with an inconclusive call do not appear. A call without a number means that no potency is given here. The source made the active and inactive calls. Calls come from the whole dose curve; as a rule, active = well fitted inhibition curve with a large enough effect; inconclusive = small, poorly fitted or top-dose-only effect; inactive = no such curve, though single readings can be large or run the other way.

This test relates to Zika virus NS2B-NS3 protease (linked construct). In words: Primary screen NINDS Rhodamine qHTS for Zika virus inhibitors (AID 1347160). Note: nearly all actives have a fitted effect of over 55% in size. The conditions noted are these: purified NS2B-NS3 protease, Rhodamine110 substrate fluorescence; series mostly up to 57.1 µM. The method, boiled down:
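Each compound, titrated, sat 15 min with 25 nM linked protease before 1.5 microM Rhodamine110 substrate went in. Fluorescence gain over the next 15 min, in pH 8.0 Tris with Tween 20, gave Hill-fitted curves.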
`CCc1c(CC(N)=O)c2cc(OCCCP(=O)(O)O)ccc2n1Cc1ccccc1`: the Potency entry is “inactive”.
As for `CC(=O)O[C@@H]1[C@H]2[C@@H](OC(=O)c3ccccc3)[C@@H](C)C[C@]2(O)[C@H](OC(C)=O)[C@@]2(C)[C@@H]3CC(C)(C)C(=O)[C@]3(OC(C)=O)C[C@@]12C`, the Potency entry was “inactive”.
As for `CC1CCC2(C(=O)OC3OC(CO)C(O)C(O)C3O)CCC3(C(=O)O)C(=CCC4C5(C)CCC(OC6OC(C)C(O)C(O)C6O)C(C)(C)C5CCC43C)C2C1C` (configuration not stated), the entry is “inactive”.
Turning to `COc1ccc2cc(OCC3(C(=O)O)CN(C(=O)c4ccc(F)cc4)C3)ccc2c1`, the Potency result is “inactive”.
`C[C@]12C=CC(=O)C=C1CC[C@@H]1[C@@H]2[C@@H](O)C[C@@]2(C)[C@H]1CC[C@]2(O)C(=O)COC(=O)CCC(=O)O`: the Potency result is “inactive”.
As for `CC(C)CC(=O)OC[C@H]1O[C@@](COC(=O)CC(C)C)(O[C@H]2O[C@H](CO)[C@@H](O)[C@H](O)[C@H]2O)[C@@H](OC(=O)CC(C)C)[C@@H]1OC(=O)CC(C)C`, the entry is “inactive”.
As for `CC(C)CC(=O)OC[C@H]1O[C@@](COC(=O)CC(C)C)(O[C@H]2O[C@H](CO)[C@@H](O)[C@H](O)[C@H]2OC(=O)CC(C)C)[C@@H](OC(=O)CC(C)C)[C@@H]1O`, the entry is “inactive”; as for `COC(=O)C1C(c2ccc(O)cc2)C(C(=O)OC)C1c1ccc(O)cc1` (configuration not stated), “inactive”.
As for `CC(C)C1=CC2=CCC3[C@](C)(CCC[C@@]3(C)C(=O)O)C2CC1=O` (some centres not stated), the entry is “inactive”; as for `COc1cc([C@@H]2Oc3c(OC)cc(CCCO)cc3[C@@H]2CO[C@@H]2O[C@H](CO)[C@@H](O)[C@H](O)[C@H]2O)ccc1O`, “inactive”.
As for `C/C=C(\C)C(=O)O[C@H]1[C@H](O)[C@]2(COC(C)=O)[C@H](O)C[C@]3(C)C(=CCC4[C@@]5(C)CC[C@H](O[C@@H]6O[C@H](C(=O)O)[C@@H](O[C@@H]7O[C@H](CO)[C@@H](O)[C@H](O)[C@H]7O)[C@H](O)[C@H]6O[C@@H]6O[C@H](CO)[C@@H](O)[C@H](O)[C@H]6O)[C@](C)(CO)C5CC[C@]43C)[C@@H]2CC1(C)C` (some centres not stated), the Potency entry is “inactive”.
For `C[C@@H]1O[C@@H](O[C@H]2[C@H](O[C@H]3[C@H](O[C@H]4CC[C@@]5(C)C(CC[C@]6(C)C5CC=C5[C@@H]7CC(C)(C(=O)O)C[C@@H](O)[C@]7(C)CC[C@]56C)[C@@]4(C)CO)O[C@H](C(=O)O)[C@@H](O)[C@@H]3O)O[C@H](CO)[C@H](O)[C@@H]2O)[C@H](O)[C@H](O)[C@H]1O` (some centres not stated) the value was “inactive”.
